# Nrf2 activator: Nrf2 pathway activation; AREc32 ARE-luciferase reporter (MCF7-derived line), luminescence, 24 h; Potency, µM (doses to about 46.1 µM), inactives show top-dose activation, hits mostly activators; 0.31% of 410,000 active; AID 624171; further: potency means the concentration at half of the fitted maximal effect; % of control where 0% means no effect; nearly all actives have a fitted effect of over 65% in size
#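 Reporter line AREc32 (ARE-Fluc), seeded overnight in OPTI-MEM with 5% FBS; compound pin-transferred, 24 hr at 37 deg C, 5% CO2; luminescent read-out.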
# Apoferritin bind: candidate novel general anesthetic via apoferritin binding. P02791. 0.074% of 350,000 active. AID 485281. Potency, µM (top dose mostly 77.5 µM), for inactives: at the highest dose activity change, negative = displacement, most hits filed as inhibitors. apoferritin/1-aminoanthracene competitive binding, fluorescence; further: potency means the concentration at half of the fitted maximal effect; on the % scale 0 is the no-effect control and ±100 the full control effect; nearly all actives have a fitted effect of over 20% in size
# Target sequence (P02791 2-175 limits assumed): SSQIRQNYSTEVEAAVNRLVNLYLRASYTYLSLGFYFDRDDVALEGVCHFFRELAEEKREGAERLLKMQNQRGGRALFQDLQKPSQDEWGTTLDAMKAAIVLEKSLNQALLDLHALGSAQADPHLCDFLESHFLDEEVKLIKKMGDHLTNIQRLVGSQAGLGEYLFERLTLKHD
#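 In PBS, apoferritin at 10 uM is loaded with 1-AMA from a 50% saturated solution. After 10 min of compound exposure at ambient temperature, reduced 535 nm fluorescence indicates probe displacement.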
# Giardia killer: kills Giardia lamblia; Giardia lamblia trophozoite viability; activity change, % at 7.66 µM, hits read low; 0.15% of 340,000 active; AID 540267; in the data active means activity change below about -80%; inconclusive means between about -30% and that limit;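 further: parasites exposed to compound for two days anaerobically before the ATP read; on the % scale 0 is the no-effect control and ±100 the full control effect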
#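 Luminescent ATP signal served as the viability read-out, measured 15-30 min after adding ATP detection reagent to trophozoites that had been incubated with compounds for 48 hrs at 37 deg C anaerobically at 100 cells/well.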
# A549 viability: counter-screen for Nrf2 inhibitors: cytotoxicity in A549 cells; A549 ARE-Fluc cells, CellTiter-Fluor viability, 18-24 h; Potency, µM (highest dose often 46 µM), inactives show top-dose activity change, negative = cytotoxicity, usual class: inhibitors; 0.16% of 390,000 active; further: potency means the concentration at half of the fitted maximal effect; on the % scale 0 is the no-effect control and ±100 the full control effect
#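 A549 ARE_Fluc cells in 5% FBS OPTI-MEM were exposed to compounds in concentration-response for 18-24 h at 37 deg C. Viability was read by CellTiter-Fluor fluorescence (Ex 405/Em 525) after 30 min, before the luciferase read.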
# Nrf2 block: Nrf2 pathway inhibition; AID 504444; Potency, µM (doses to about 46 µM), inactives show at the highest dose activity change, negative = inhibition, usual class: inhibitors; A549 ARE-Fluc reporter, luciferase luminescence, 18-24 h; 2.1% of 360,000 active; further: potency means the concentration at half of the fitted maximal effect; on the % scale 0 is the no-effect control and ±100 the full control effect; nearly all actives have a fitted effect of over 60% in size
#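 Two sequential reads on A549 ARE_Fluc cells exposed to compound for 18-24 h: a CellTiter-Fluor fluorescence read for viability, then a luciferase luminescence read for Nrf2/ARE activity.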
# mIDH1 inhibitor: blocks human mutant IDH1 R132H enzyme | O75874 | IDH1-R132H enzyme, NADPH consumption, diaphorase/resazurin fluorescence | Potency, µM (top dose mostly 76.6 µM), inactives show at the highest dose activity change, negative = inhibition, usual class: inhibitors | 0.093% of 390,000 active | AID 602179; further: potency means the concentration at half of the fitted maximal effect; on the % scale 0 is the no-effect control and ±100 the full control effect; nearly all actives have a fitted effect of over 65% in size
# Target sequence (O75874 whole entry R132H, stated change not applied): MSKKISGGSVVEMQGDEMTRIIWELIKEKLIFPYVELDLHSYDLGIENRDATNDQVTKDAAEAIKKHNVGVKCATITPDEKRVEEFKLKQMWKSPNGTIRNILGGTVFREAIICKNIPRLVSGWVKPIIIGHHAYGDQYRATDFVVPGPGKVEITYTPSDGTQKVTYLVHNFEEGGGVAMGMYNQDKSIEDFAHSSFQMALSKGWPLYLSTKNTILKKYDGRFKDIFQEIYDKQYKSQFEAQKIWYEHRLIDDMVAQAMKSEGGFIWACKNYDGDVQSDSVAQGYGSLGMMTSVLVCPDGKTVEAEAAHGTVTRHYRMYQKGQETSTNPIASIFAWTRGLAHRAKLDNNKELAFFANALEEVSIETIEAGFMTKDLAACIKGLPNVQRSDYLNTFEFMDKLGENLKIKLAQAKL
#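 IDH1-R132H (0.5 ug/mL) preincubated 30 min with compound, then NADPH (0.016 mM) and alpha-KG (2 mM) added; 80 min at RT, pH 7.5. Remaining NADPH coupled via diaphorase/resazurin to fluorescence (540/590 nm); concentration-response curves normalized to no-enzyme control.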
# Starred values were filed as active, the others as inactive; ? = inconclusive; / = no result shown; ! = a repeat was not active; [ ] = remark or other dose. Only some compounds are listed: those with a hit (about 2.3% of all), similar ones and a draw of the others. Unless noted, the call rests on the fitted dose curve; in most records, active means well fitted curve in the direction sought with a large enough effect; inconclusive means small, poorly fitted or top-dose-only effect, or another doubt; inactive means no such curve, though single readings can be large; an effect the other way counts as inactive or inconclusive.
SMILES,Nrf2 activator,Apoferritin bind,Giardia killer,A549 viability,Nrf2 block,mIDH1 inhibitor
O=[N+]([O-])c1ccc(N2CCN(C(=S)NCc3ccc(Cl)cc3)CC2)cc1,0%,-8%,15,?,16µM*,16%
O=C(N/N=C/c1sc(N2CCOCC2)nc1-c1ccccc1)c1ccc(O)cc1,3%,-11%,3,-18%,-8%,7%
Cc1cc2nn(-c3ccccc3)nc2cc1NC(=O)c1cccs1,7.1µM*,-7%,5,-17%,19%,7%
CCCn1c(C)cc(C(=O)COc2ccc(C)nc2[N+](=O)[O-])c1C,4%,7%,?,1%,21%,0%
CC(C)COc1ccc(C(=O)Nc2sc3c(c2C(=O)O)CC(C)(C)OC3)cc1,0%,-3%,-1,?,5.8µM*,-10%
COC(=O)c1ccc2nc(-c3ccccc3)c(Cc3ccccc3OC)n2c1,11%,/,/,/,/,/
CC1CC[C@@]2(C(=O)O)CC[C@]3(C)C(=CCC4[C@@]5(C)CCC(O)C(C)(C)C5CC[C@@]43C)C2C1C (some centres not stated),/,-10%,/,/,/,/
O=C(CCNc1cc(Cl)cc(Cl)c1)c1cccs1,6.3µM*,?,13,7%,9%,1%
CCCCCCn1c2c(c(=N)c3c1CCC3)CCC2,4%,-11%,23,-6%,15µM*,-4%
CCCCNC(=O)C1(C)CCCCN1Cc1ccc(-c2ccccc2)cc1 (configuration not stated),-1%[9.22 µM],/,/,/,/,/
Cc1c(C(=O)NCCSCc2c(Cl)cccc2Cl)cccc1[N+](=O)[O-],0%,?,3,-2%,9.2µM*,6%
CCN(CC)C(=O)N1CCN(C)CC1,0%,5%,-3,16%,13µM*,-3%
O=C(COc1ccc(Cl)cc1Cl)NCC1(N2CCOCC2)CCCCC1,0%,/,12,0%,23µM*,4%
CCCOc1ccc(-c2nonc2NC(=O)c2cc(OC)c(OC)c(OC)c2)cc1OCCC,0%,-10%,/,1%,6%,-20%
Cc1cccc(-n2c(=O)c3c4c(sc3n3cnnc23)CCCC4)c1,-2%,-9%,/,-14%,-19%,-1%
CC(=O)c1sc2nc(-c3cccs3)cc(C(F)(F)F)c2c1N,6.3µM*,-6%,4,12%,10%,0%
COc1ccc(CN(C2CC2)S(=O)(=O)c2ccccc2Br)cc1,0%,/,-8,-1%,16µM*,2%
Cc1ccc2[nH]c(=O)c3cc(C(=O)N(C)Cc4ccco4)sc3c2c1,?,2%,-14,-13%,18%,2%
O=C(Nc1ccccc1F)N(Cc1ccc(F)cc1)Cc1nc2ccccc2c(=O)[nH]1,-1%,-3%,-2,0%,-11%,?
COc1ccc2c(c1)c(C(C)=O)c(C)n2CCc1ccccc1,-1%,0%,-1,-18%,13µM*,-5%
N#Cc1c(NC(=O)CSc2ncn[nH]2)sc2c1CCCC2,-2%,-21%,6,-6%,4.1µM*,7%
COc1ccc(N(C(=O)c2ccco2)C(C(=O)NC2CCCC2)c2ccc(N(C)C)cc2)cc1 (configuration not stated),0%,-20%,-5,-11%,-3%,-2%
CN(C)c1ccc(CNC(=O)C2CCN(C(=O)c3ccc(-n4ccc5ccccc54)s3)CC2)cc1,7%,50%,/,-17%,0%,-10%
Cc1ccccc1-c1cc2nc(NCCc3ccncc3)n(C)c(=O)c2s1,5%,/,/,/,/,/
CS(=O)(=O)c1nc(S(=O)(=O)c2ccc(Cl)cc2)c(N2CCC3(CC2)OCCO3)s1,10µM*,-20%,2,-4%,?,-1%
SMILES,Nrf2 activator,Apoferritin bind,Giardia killer,A549 viability,Nrf2 block,mIDH1 inhibitor
O=C(NC(=S)N(CCCCO)C1CCCCC1)c1sc2ccccc2c1Cl,19%,?,-5,?,12µM*,-1%
COc1ccc(/C=C2\SC(=S)N(CCC(=O)NCCCN3CCOCC3)C2=O)cc1,12%,-14%,-12,12µM*,?,-7%
c1ccc(CNCc2nnc(-c3cc4ccccc4[nH]3)s2)cc1,/,/,/,-2%,?,/
O=C/C(=C\Nc1ccccn1)c1nc2ccccc2o1,13µM*,-1%,-2,6%,?,7%
Cc1cnc(CNc2nc(-c3ccc(C(=O)N(C)C)cc3)nc3ccccc23)cn1,/,-6%,/,/,/,/
COc1cccc(C2C(C#N)=C(NC(=O)NCc3ccccc3)Oc3ccc4ccccc4c32)c1 (configuration not stated),/,/,/,?,-7%,/
CCCOc1ccc(NC(=O)C(=O)NCCCN2CCOCC2)cc1,-3%,-4%,/,-1%,-19%,3%
COc1ccc2cc3cc(C(=O)Nc4ccc5c(c4)OCCO5)oc3nc2c1,2%,-6%,16,-25%,18µM*,2%
Nc1nc(SCC(=O)Nc2cccc(C(F)(F)F)c2)n[nH]1,1%,?,/,4%,18µM*,9%
N#Cc1c(NC(=O)c2ccccc2Cl)n(Cc2ccccc2)c2nc3ccccc3nc12,5%,1%,4,?,16µM*,4%
O=C(COCc1cc(-c2ccc(F)cc2)on1)Nc1cc(F)ccc1F,0%,1%,/,15%,/,0%
Cc1nc2ccccc2n1/N=C/c1ccc([N+](=O)[O-])o1,0%,/,?,?,21µM*,8%
CCOc1ccccc1NC(=O)C(C)n1nnc2sc3c(c2c1=O)CCCC3 (configuration not stated),-1%,26%,/,6%,?,/
CCc1nc(SCC(=O)N2CCCc3ccccc32)c2oc3ccccc3c2n1,-1%,?,-2,?,16µM*,-3%
CCCCC(=O)Nc1ccc(C)c(S(=O)(=O)N2CCCCCC2)c1,5%,/,1,?,16µM*,0%
COc1ccc(NC(=O)c2nnn(Cc3nc(-c4cc(OC)c(OC)c(OC)c4)oc3C)c2C)cc1Cl,-1%,47%,/,6%,-20%,15%
Cc1ccc(S(=O)(=O)Nc2ccc3c(c2)CCC3)cc1C,0%,?,-18,2%,-12%,3%
CCOC(=O)c1c(C)oc2c1c(C=NCCO)c(O)c1ccccc12,1%,?,21,23µM*,15µM*,12%
Cc1sc2nc(C(C)C)nc(SCC(=O)NC3CC3)c2c1C,-1%,2%,22,0%,17%,-11%
